A selection: hits, their analogues and other compounds. The true share with any hit is near 1.1%.
COUP-TFII inh = NR2F2 (human) inhibition, primary screen | P24468 | HEK293T NGFI-A luciferase reporter, luminescence | inhibition, % at 8.6 µM | 0.7% of 370,000 active | AID 686940;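 active = inhibition above a per-plate cutoff, mean inhibition of test wells between control levels plus 3 SD, cut at about 38% in these data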;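 note: cells cotransfected with COUP-TFII expression vector driving the NGFI-A reporter; 0% = median of COUP-TF2 test wells and 100% = reporter-only cells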
NR5A2 inv ag = suppresses constitutive activity of human LRH-1 | 0.13% of 360,000 active | AID 602396 | O00482 | HEK293T StAR-luciferase reporter, LRH-1 transfected, 24 h | inhibition, % at 3.6 µM;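 active = inhibition above the mean inhibition of all tested compounds plus 3 SD, cut at about 73% in these data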;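 note: 0% = DMSO wells and 100% = reporter-only cells lacking LRH-1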
Target sequence (O00482 whole entry, looked up): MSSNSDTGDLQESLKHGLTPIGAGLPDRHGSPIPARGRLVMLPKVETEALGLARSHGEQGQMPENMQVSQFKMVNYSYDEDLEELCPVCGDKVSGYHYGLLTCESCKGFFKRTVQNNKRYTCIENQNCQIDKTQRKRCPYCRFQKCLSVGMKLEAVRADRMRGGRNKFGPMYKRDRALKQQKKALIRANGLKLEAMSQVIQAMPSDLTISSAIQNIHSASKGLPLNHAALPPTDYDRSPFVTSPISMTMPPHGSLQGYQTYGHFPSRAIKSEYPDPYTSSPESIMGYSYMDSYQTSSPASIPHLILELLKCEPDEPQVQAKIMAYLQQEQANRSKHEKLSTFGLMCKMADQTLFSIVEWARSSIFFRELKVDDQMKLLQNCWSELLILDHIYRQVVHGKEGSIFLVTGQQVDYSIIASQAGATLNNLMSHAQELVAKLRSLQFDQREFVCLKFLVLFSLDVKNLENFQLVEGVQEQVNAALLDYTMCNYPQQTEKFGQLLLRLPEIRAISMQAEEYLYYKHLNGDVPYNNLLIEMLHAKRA
GalR3 antagonist = antagonists of human GalR3. inhibition, % at 3 µM. O60755. HEK293 GalR3-CNG cAMP membrane potential fluorescence; galR3 body fused to GalR1 C-terminus. 0.44% of 360,000 active. AID 651719;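 active = inhibition above the screen-wide average plus 3 SD, cut at about 13% in these data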;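 note: forskolin and galanin both at EC90 stimulate the cells; cAMP rise reported by CNG channel membrane potential dye signal; 0% = forskolin plus galanin with DMSO and 100% = forskolin alone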
NCOA3 inh = human NCOA3 inhibition | AID 588352 | 0.17% of 360,000 active | inhibition, % at 3.6 µM | HEK293 GAL4-SRC3 luciferase reporter, luminescence | Q9Y6Q9;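 active = inhibition above a per-campaign cutoff, the mean of all compounds plus 3 SD, cut at about 60% in these data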;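 note: 0% = DMSO-treated cells and 100% = gossypol-treated cells at 36 µM; higher means less SRC3-driven luciferase light from the GAL4 reporter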
SRC2 inh = inhibits human steroid receptor coactivator 2 | HEK293 GAL4-SRC2 luciferase reporter, luminescence | Q15596 | 0.17% of 370,000 active | inhibition, % at 9 µM;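 active = inhibition above the mean inhibition of all tested compounds plus 3 SD, set per campaign, cut at about 52% in these data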;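 note: 0% = DMSO treated cells and 100% = cells given Gossypol at 36 µM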
NCOA1 inh = human NCOA1 inhibition; Q15788; HEK293 GAL4-SRC1 luciferase reporter, luminescence; inhibition, % at 3.6 µM; 0.12% of 360,000 active; AID 588354;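 active = inhibition above the campaign mean plus 3 SD, with each screening campaign given its own cutoff, cut at about 60% in these data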;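 note: 0% = DMSO treated cells and 100% = gossypol at 36 µM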
VP16 Luc counter = inhibits VP16 reporter, flagging COUP-TFII antagonist hits; AID 687007; shares compounds with COUP-TFII inh; inhibition, % at 8.5 µM; 25% of 2,500 active; HEK293 Gal4-VP16 luciferase reporter, luminescence; in the data active = inhibition above about 13%
NR2F2 inh conf = confirmation of human COUP-TFII (NR2F2) inhibitors; shares compounds with COUP-TFII inh; HEK293 NGFI-A luciferase reporter, luminescence; inhibition, % at 8.5 µM; 45% of 2,500 active;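 active = mean inhibition over three repeats above a set limit taken from the earlier primary screen, cut at about 38% in these data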;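 note: 100% = cells given the luciferase reporter alone without the COUP-TF2 vector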
Active calls of the source: *; . = no result given; ! = a repeat was not active.

SMILES	COUP-TFII inh	NR5A2 inv ag	GalR3 antagonist	NCOA3 inh	SRC2 inh	NCOA1 inh	VP16 Luc counter	NR2F2 inh conf
Cc1cc(-c2ccccc2)n2ncc(-c3ccccc3)c2n1	9	-45	-4	8	3	-35	.	.
Cc1ccc(C(=O)Nc2cc(C(C)C)c(O)c(C(C)C)c2)cc1	46*	-9	-12	-3	22	2	-5	2
O=C1CC(c2ccc3c(c2)OCO3)N=C2N(Cc3ccc4c(c3)OCO4)C/C(=C/c3ccccc3)N12 (configuration not stated)	3	.	.	.	.	.	.	.
CC(C)COc1ccc(C/C(N)=N/n2cnnc2)cc1	39*	8	1	22	35	-41	3	18
COc1ccc(-c2cn3c(C)c(C(=O)Nc4ccncc4)sc3n2)cc1	47*	-4	.	15	16	3	-31	7
COP(=O)(OC)C(NC(=O)OCc1ccccc1)C(C)C (configuration not stated)	-10	.	.	.	-5	.	.	.
Cc1ccc2nc(C3CCCN(C(=S)Nc4cccc(C)c4C)C3)[nH]c2c1 (configuration not stated)	-7	-26	-1	20	3	-6	.	.
CC(=O)N1c2ccc(S(=O)(=O)N3CCCC(C(=O)Nc4ccc(F)cc4)C3)cc2CC1C (configuration not stated)	46*	22	2	10	23	7	3	22
CCN1CCN(C(=O)c2cc(COc3ccc4ncccc4c3)on2)CC1	38*	12	-5	6	1	20	-2	19
CCCN(c1ccc(OCC)cc1)c1ncnc2nc[nH]c12	2	1	-2	24	25	23	.	.
O=C(NC(Nc1nc2ccc([N+](=O)[O-])cc2s1)(C(F)(F)F)C(F)(F)F)c1ccccc1Cl	75*	98*	7	74*	-7	73*	18*	74*
COc1cc(CNCc2ccncc2)cc(Br)c1OCc1ccccc1F	46*	30	-8	8	24	8	3	28
O=C1C(Cl)=C(Nc2ccc3cn[nH]c3c2)C(=O)c2ccccc21	41*	19	-8	-13	88*	-27	-18	-46
C[C@@H]1[C@H](O)[C@@H](C)/C=C/C=C/C=C/C=C/C=C/C=C/C=C/[C@H](OC2O[C@H](C)[C@@H](O)[C@H](N)[C@@H]2O)C[C@@H]2O[C@](O)(C[C@@H](O)C[C@@H](O)[C@H](O)CC[C@@H](O)C[C@@H](O)CC(=O)O[C@H]1C)C[C@H](O)[C@H]2C(=O)O (some centres not stated)	10	.	.	.	4	.	.	.
CCc1nc2ccc(C(=O)Nc3cc(-c4ccccc4)ccc3OC)cn2c1N(C)Cc1nccs1	50*	-14	-5	15	9	13	6	21
O=[N+]([O-])c1ccc(COc2ccc(-c3[nH]ncc3-c3ccc(Cl)cc3)c(O)c2)cc1	-5	9	-3	16	17	5	.	.
COc1cc(OC)c(N(C)S(=O)(=O)c2cccc(C(=O)OCC(=O)c3c[nH]c4ccccc34)c2)cc1Cl	62*	15	-10	17	32	16	6	53*
COc1cc(C=c2c3ccccc3n3c2cc(-c2ccccc2)[n+]3C)cc(OC)c1OC	38*	10	-5	13	-3	-9	-1	7
CCC(C)(C)c1ccc(OCCCC[n+]2cccc(C)c2)c(C(C)(C)CC)c1	62*	56	1	49	-11	3	3	38*
COC(=O)c1ccc(-n2c(C)cc(C(=O)CSc3ccc(NC(C)=O)cc3)c2C)cc1	24	8	-7	22	11	-11	.	.
COC(=O)C1CN(C2CCCC2)CCS(=O)(=O)N1Cc1ccc(Cl)cc1 (configuration not stated)	19	.	.	.	10	.	.	.
COc1ccc(-c2cc3nc(C)n(N)c(=O)c3s2)cc1	66*	28	-3	70*	71*	58	60*	77*
O=c1c2ccccc2[nH]n1[C@@H](Cc1ccccc1)Cn1cc(-c2ccc(-c3ccccc3)cc2)nn1	-86	.	.	.	-23	.	.	.
CCOC(=O)c1cc2c(C)n(-c3ccc(C)cc3)c(C)c2ccc1=O	41*	-20	-7	-31	-12	-30	-137	-19
O=C(c1cc(COc2ccc3ncccc3c2)on1)N1CCCC(O)C1 (configuration not stated)	28	1	-7	16	11	8	.	.
SMILES	COUP-TFII inh	NR5A2 inv ag	GalR3 antagonist	NCOA3 inh	SRC2 inh	NCOA1 inh	VP16 Luc counter	NR2F2 inh conf
O=C(c1ccccc1)N1CC[C@H]2[C@H](CCCN2Cc2ccccc2)C1	-3	.	.	.	11	.	.	.
COC(=O)[C@]12C[C@H](CC(=O)NCC34CC5CC(CC(C5)C3)C4)C(=O)N(CCc3ccc(OC)c(OC)c3)C1=C[C@H](C(C)(C)C)O[C@@H]2C	14	.	.	.	-6	.	.	.
CSc1ccc(CN(C)C(=O)c2cccc(S(=O)(=O)N3CCN(Cc4ccccc4)CC3)c2)cc1	41*	23	-2	32	10	2	-5	24
COc1ccc(C(=O)c2[nH]c(N)c(C(=O)c3ccccc3)c2-c2ccc(OC)c(OC)c2)cc1	0	.	.	.	.	.	.	.
O=C(c1cccc(I)c1)N1CCC(Oc2cccnc2)CC1	-8	.	.	.	-13	.	.	.
CC(CCN1CCC(C(O)(c2ccccc2)c2ccccc2)CC1)Oc1ccc(OC(F)(F)F)cc1 (configuration not stated)	29	.	.	.	5	.	.	.
C[n+]1c(/C=C/c2ccc(O)cc2)ccc2ccccc21	-23	-25	-11	-24	-54	-47	.	.
COc1ccc2cc3[n+](cc2c1OC)CCc1cc2c(cc1-3)OCO2	53*	34	2	-26	-3	10	14*!	54*!
COc1ccc([C@H]2OC(=O)C[C@H]2C(=O)N2CCCC2)cc1OC	3	.	.	.	-5	.	.	.
CCCCCC(=O)N1CC2(CC(c3cccc(NC(=O)COc4ccc(Cl)cc4)c3)=NO2)C[C@@H]1C(N)=O (some centres not stated)	42*	-8	-2	-4	36	-3	-11	13
COc1cc2c(c(OC)c1)[C@H](/C=C/c1ccccc1)[C@@H]([C@H](O)CO)OC2	20	.	.	.	10	.	.	.
COc1ccc2c(c1)[nH]c1c(N3CCN(Cc4ccc5c(c4)OCO5)CC3)ncnc12	46*	51	-2	24	8	6	10	65*
Cc1c(/C(O)=C2/C(=O)C(=O)N(Cc3cccnc3)C2c2ccccn2)cnn1-c1ccccc1 (configuration not stated)	95*	71	-6	76*	77*	70*	-3	13
CCC(C)Oc1ccc(C(=O)Nc2ccc(CN3CCOCC3)cc2)cc1 (configuration not stated)	40*	-5	-10	8	7	5	-16	12
C=CCCC(=O)N[C@H]1CC[C@@]23CCCN2C(=O)CCC[C@H]3[C@H]1C	-2	.	.	.	.	.	.	.
CC(C)(C)c1ccc(-c2nnc(SCC(=O)Nc3ccc4cn[nH]c4c3)n2-c2ccc(Cl)cc2)cc1	-17	.	.	.	-11	.	.	.
